Assay results taken from PubChem BioAssay (NCATS).
Records with an inconclusive call do not appear. The source made the active and inactive calls. The call rests on the fitted dose curve; in most records, active means well fitted curve in the direction sought with a large enough effect; inconclusive means small, poorly fitted or top-dose-only effect, or another doubt; inactive means no such curve, though single readings can be large; an effect the other way counts as inactive or inconclusive.

Assays:
[1] = qHTS of pediatric cancer cell lines to identify multiple opportunities for drug repurposing: Primary screen for BT-37 cells (AID 1347094); further: series mostly up to about 57 µM
Summary of the method: (§1)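 Cells seeded at 500-1,000 cells/well in growth media, rested 5 hours at 37 degrees C, 5% CO2, then dosed; MIPE compounds at 11-point (from 0.78 nM) and NPC at 8-point (from 0.59 nM) final concentrations. Viability by CellTiter-Glo luminescence after 48 hours.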

[2] = qHTS of pediatric cancer cell lines to identify multiple opportunities for drug repurposing: Primary screen for NB-EBc1 cells (AID 1347095)
Summary of the method: as §1

[3] = qHTS of pediatric cancer cell lines to identify multiple opportunities for drug repurposing: Primary screen for U-2 OS cells (AID 1347096); further: nearly all actives have a fitted effect of over 50% in size
Summary of the method: (§2)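 Cells (500-1,000/well) rested 5 h, then received compounds for 48 h; metabolically active cells were measured by CellTiter-Glo luminescence. Final concentrations spanned up to 46 µM (MIPE, 11-point) or 0.59 nM-46 µM (NPC, 8-point) in primary screens, 11-point in follow-ups.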

[4] = qHTS of pediatric cancer cell lines to identify multiple opportunities for drug repurposing: Primary screen for Saos-2 cells (AID 1347097); further: nearly all actives have a fitted effect of over 40% in size
Summary of the method: as §1

[5] = qHTS of pediatric cancer cell lines to identify multiple opportunities for drug repurposing: Primary screen for SK-N-SH cells (AID 1347098); further: nearly all actives have a fitted effect of over 65% in size; further: potency means the concentration at half of the fitted maximal effect
Summary of the method: as §2

[6] = qHTS of pediatric cancer cell lines to identify multiple opportunities for drug repurposing: Primary screen for NB1643 cells (AID 1347099); further: nearly all actives have a fitted effect of over 50% in size; further: potency means the concentration at half of the fitted maximal effect
Summary of the method: as §1

[7] = qHTS of pediatric cancer cell lines to identify multiple opportunities for drug repurposing: Primary screen for LAN-5 cells (AID 1347100)
Summary of the method: as §2

[8] = qHTS of pediatric cancer cell lines to identify multiple opportunities for drug repurposing: Primary screen for BT-12 cells (AID 1347101); further: nearly all actives have a fitted effect of over 25% in size
Summary of the method: as §2

[9] = qHTS of pediatric cancer cell lines to identify multiple opportunities for drug repurposing: Primary screen for Rh18 cells (AID 1347102); further: nearly all actives have a fitted effect of over 65% in size
Summary of the method: as §2

[10] = qHTS of pediatric cancer cell lines to identify multiple opportunities for drug repurposing: Primary screen for OHS-50 cells (AID 1347103); further: nearly all actives have a fitted effect of over 40% in size
Summary of the method: as §2

[11] = qHTS of pediatric cancer cell lines to identify multiple opportunities for drug repurposing: Primary screen for RD cells (AID 1347104); further: nearly all actives have a fitted effect of over 55% in size
Summary of the method: as §1

[12] = qHTS of pediatric cancer cell lines to identify multiple opportunities for drug repurposing: Primary screen for MG 63 (6-TG R) cells (AID 1347105); further: nearly all actives have a fitted effect of over 50% in size
Summary of the method: as §1

[13] = qHTS of pediatric cancer cell lines to identify multiple opportunities for drug repurposing: Primary screen for control Hh wild type fibroblast cells (AID 1347106);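 further: series mostly up to about 46 µM; a drop in luminescence marks cytotoxicity and a rise apparent proliferation; nearly all actives have a fitted effect of over 55% in size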
Summary of the method: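 Viability after 48 h compound treatment at 37C, 500-1,000 cells/well, read as ATP luminescence with CellTiter-Glo. Primary screens used 11-point (MIPE, 0.78 nM-46 µM) or 8-point (NPC, 0.59 nM-46 µM) final concentrations; follow-up screens used 11-point dilutions.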

[14] = qHTS of pediatric cancer cell lines to identify multiple opportunities for drug repurposing: Primary screen for Rh30 cells (AID 1347107); further: series mostly up to about 46 µM; nearly all actives have a fitted effect of over 75% in size
Summary of the method: as §2

[15] = qHTS of pediatric cancer cell lines to identify multiple opportunities for drug repurposing: Primary screen for Rh41 cells (AID 1347108);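 further: series mostly up to about 46 µM; luminescence drop marks cytotoxic hits; nearly all actives have a fitted effect of over 70% in size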
Summary of the method: as §1

[16] = qHTS of pediatric cancer cell lines to identify multiple opportunities for drug repurposing: Confirmatory screen for NB1643 cells (AID 1347109); further: nearly all actives have a fitted effect of over 45% in size
Summary of the method: as §2

[17] = qHTS of pediatric cancer cell lines to identify multiple opportunities for drug repurposing: Confirmatory screen for A673 cells (AID 1347110);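 further: cells exposed to compound for 48 h before the viability read; nearly all actives have a fitted effect of over 65% in size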; further: potency means the concentration at half of the fitted maximal effect
Summary of the method: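 Viability was read as ATP luminescence (CellTiter-Glo) after 48 h of compound exposure at 37 C in A673 cells seeded at 500-1,000/well. Titrations reached 46 uM final, with 11 points in the confirmatory screen. Concentration-response curves were fitted directly.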

[18] = qHTS of pediatric cancer cell lines to identify multiple opportunities for drug repurposing: Confirmatory screen for SK-N-MC cells (AID 1347111);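 further: cells exposed to compound for 48 h before the readout; nearly all actives have a fitted effect of over 70% in size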; further: potency means the concentration at half of the fitted maximal effect
Summary of the method: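 Seed 500-1,000 cells/well; rest 5 h at 37 degrees C. Pin-transfer compounds, 11-point titration. Incubate 48 h. Add CellTiter-Glo, 15 min RT, read luminescence.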

[19] = qHTS of pediatric cancer cell lines to identify multiple opportunities for drug repurposing: Confirmatory screen for BT-12 cells (AID 1347112); further: nearly all actives have a fitted effect of over 55% in size
Summary of the method: as §2

Measured: Potency

CN1CCC[C@@H]1Cc1c[nH]c2ccc(CCS(=O)(=O)c3ccccc3)cc12
not listed: [16] | [17] | [18] | [19]
inactive: all other assays above

CC1(C)OC(=O)NC1=O
not listed: [16] | [17] | [18] | [19]
inactive: all other assays above

CC1CC(OC(=O)C(O)c2ccccc2)CC(C)(C)N1C (stereo not drawn)
not listed: [10] | [16] | [17] | [18] | [19]
inactive: all other assays above

C[C@@H]1CN(c2c(F)c(F)c3c(=O)c(C(=O)O)cn(C4CC4)c3c2F)C[C@H](C)N1
not listed: [10] | [16] | [17] | [18] | [19]
inactive: all other assays above

N[C@H]1C(O)O[C@H](CO)[C@@H](O)[C@@H]1O (stereo partly drawn)
not listed: [10] | [16] | [17] | [18] | [19]
inactive: all other assays above

Cc1cc2nc3c(=O)[nH]c(=O)nc-3n(C[C@H](O)[C@H](O)[C@H](O)CO)c2cc1C
not listed: [16] | [17] | [18] | [19]
inactive: all other assays above

Cc1cc(CC(=O)O)n(C)c1C(=O)c1ccc(Cl)cc1
not listed: [16] | [17] | [18] | [19]
inactive: all other assays above

C=Cc1c(C)c2cc3[nH]c(cc4nc(cc5nc(cc1[nH]2)C(C)=C5CCC(=O)O)C(CCC(=O)O)=C4C)c(C)c3C=C
not listed: [10] | [16] | [17] | [18] | [19]
inactive: all other assays above

CCCCCCCCCCCCCCCCCCOCC(O)CO (stereo not drawn)
not listed: [10] | [16] | [17] | [18] | [19]
inactive: all other assays above

CNC(=O)Oc1ccc2c(c1)[C@]1(C)CCN(C)[C@@H]1N2C
not listed: [9] | [10] | [16] | [17] | [18] | [19]
inactive: all other assays above

[O-][n+]1cccc(CO)c1
not listed: [7] | [16] | [17] | [18] | [19]
inactive: all other assays above

COc1ccc2c(c1)C(=O)N(CCc1ccc(S(=O)(=O)NC(=O)NC3CCCCC3)cc1)C(=O)C2(C)C
not listed: [9] | [16] | [17] | [18] | [19]
inactive: all other assays above

Cc1cccc(C)c1NC(=O)CN(CC(=O)O)CC(=O)O
not listed: [9] | [16] | [17] | [18] | [19]
inactive: all other assays above

CCN(CC)C(=O)Nc1ccc(OCC(O)CNC(C)(C)C)c(C(C)=O)c1 (stereo not drawn)
not listed: [7] | [16] | [17] | [18] | [19]
inactive: all other assays above

CN(C)CC[C@@H](c1ccc(Cl)cc1)c1ccccn1
not listed: [9] | [16] | [17] | [18] | [19]
inactive: all other assays above

CCOc1nc2cccc(C(=O)O)c2n1Cc1ccc(-c2ccccc2-c2nn[nH]n2)cc1
not listed: [9] | [16] | [17] | [18] | [19]
inactive: all other assays above

CCCCc1ncc(/C=C(\Cc2cccs2)C(=O)O)n1Cc1ccc(C(=O)O)cc1
not listed: [9] | [16] | [17] | [18] | [19]
inactive: all other assays above

NC1CCN(c2cccc(Cl)n2)CC1
not listed: [9] | [16] | [17] | [18] | [19]
inactive: all other assays above

Cc1ccc(C(C)C)cc2c(C)ccc1-2
not listed: [9] | [16] | [17] | [18] | [19]
inactive: all other assays above

O=c1cc[nH]c(=S)[nH]1
active: [6] 0.001 µM | [17] 9.27 µM | [18] 2.93 µM
not listed: [9] | [11] | [15]
inactive: all other assays above

CCCCCCCCCCCCCCCC(=O)NCCO
not listed: [9] | [16] | [17] | [18] | [19]
inactive: all other assays above

CC1(C)S[C@@H]2[C@H](NC(=O)Cc3ccccc3)C(=O)N2[C@H]1C(=O)O (tested in a mixture with another compound)
not listed: [10] | [16] | [17] | [18] | [19]
inactive: all other assays above

NC(=O)NNc1ccccc1
not listed: [10] | [12] | [16] | [17] | [18] | [19]
inactive: all other assays above

O=Cc1ccccc1C=O
not listed: [10] | [16] | [17] | [18] | [19]
inactive: all other assays above

CC(C)(C)C(=O)C(Oc1ccc(Cl)cc1)n1ccnc1 (stereo not drawn)
active: [5] 24.4 µM
not listed: [9] | [10] | [16] | [17] | [18] | [19]
inactive: all other assays above

COc1cc2[nH]c(=O)[nH]c(=O)c2cc1OC
not listed: [7] | [16] | [17] | [18] | [19]
inactive: all other assays above

CC1=C(CC(=O)O)c2cc(F)ccc2/C1=C\c1ccc(S(C)=O)cc1 (stereo not drawn)
not listed: [9] | [16] | [17] | [18] | [19]
inactive: all other assays above

CCN(CC)CCNC(=O)c1cc(Cl)c(N)cc1OC
not listed: [10]
inactive: all other assays above

CO/N=C(\C(=O)N[C@@H]1C(=O)N2C(C(=O)O)=C(CSc3nc(=O)c(O)nn3C)CS[C@H]12)c1csc(N)n1
not listed: [9] | [16] | [17] | [18] | [19]
inactive: all other assays above

Oc1cn2c(n1)Nc1ccc(Cl)c(Cl)c1C2
not listed: [9] | [10] | [16] | [17] | [18] | [19]
inactive: all other assays above

Oc1ccc(C(O)CNCCCCCCNCC(O)c2ccc(O)c(O)c2)cc1O (stereo not drawn)
not listed: [7] | [16] | [17] | [18] | [19]
inactive: all other assays above

OCC(O)CN1CCN(c2ccccc2)CC1 (stereo not drawn)
not listed: [9] | [16] | [17] | [18] | [19]
inactive: all other assays above

CCCOC(=O)c1ccccc1
not listed: [9] | [16] | [17] | [18] | [19]
inactive: all other assays above
